Screening data from PubChem.
ClpP mod: qHTS Assay for Activators of ClpP; purified B. subtilis ClpP, FRET peptide cleavage, 20 min; Potency, µM (titrated, usually from 57.5 µM); 340,000 tested, 1.9% active; AID 651965, 2013; active = well fitted falling curve with a large enough effect; inconclusive = small, poorly fitted or top-dose-only effect; inactive = no such curve, though single readings can be large or run the other way; also: the source files actives as falling curves though it sought activators and does not explain the sign; nearly all actives have a fitted effect of over 65% in size
Target sequence (P80244 whole entry, looked up): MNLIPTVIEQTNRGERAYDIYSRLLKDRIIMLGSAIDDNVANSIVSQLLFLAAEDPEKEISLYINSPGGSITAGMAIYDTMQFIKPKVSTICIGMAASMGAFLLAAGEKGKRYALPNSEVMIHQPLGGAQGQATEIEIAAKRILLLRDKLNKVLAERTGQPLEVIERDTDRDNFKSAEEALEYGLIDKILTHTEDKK
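Buffer: 100 mM Tris/HCl pH8, 100 mM KCl, 0.05% low protease BSA, 2.5% glycerol, 0.01% Tween-20. ClpP 10 microg/mL final; 20 min RT; delta FRET normalized to ADEP and DMSO controls.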
RORg inh: qHTS for inhibitors of ROR gamma transcriptional activity; Nuclear receptor ROR-gamma (Mus musculus), P51450; Drosophila S2 Gal4-RORgamma UAS-luciferase reporter, 20 h; Potency, µM (top dose mostly 53.6 µM), most hits filed as inhibitors; 310,000 tested, 5.4% active; AID 2551, 2010; also: nearly all actives have a fitted effect of over 60% in size
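Stably transfected Drosophila Schneider cells are the test system, with ROR gamma fused to Gal4 and luciferase under UAS control; luminescence is read after 20 hr of 700 uM copper sulfate induction at ambient temperature.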
PINK1 modulator: A Quantitative High throughput Screen to Identify Chemical Modulators of PINK1 Expression; AID 624263, 2012; PINK1 immunofluorescence, high-content cytometry, 24 h; 410,000 tested, 0.2% active; Potency, µM (highest dose often 76.6 µM), usual class: activators; active = well fitted activation curve with a large enough effect; inconclusive = small, poorly fitted or top-dose-only effect; cell line not stated here; also: nearly all actives have a fitted effect of over 65% in size
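Measures PINK1 amount and localization on or inside mitochondria by immunofluorescence. Stable cells get compounds at 5 concentrations for 24 hours before fixation and staining; CCCP controls included.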
Sfp inh: qHTS Assay for Inhibitors of Bacillus subtilis Sfp phosphopantetheinyl transferase (PPTase); 4'-phosphopantetheinyl transferase ffp (Bacillus subtilis), Q9F4F7; Biochemical Sfp PPTase activity, qHTS; Potency, µM, most hits filed as inhibitors; 310,000 tested, 3.5% active;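 also: the enzyme is Sfp with the accession as filed and its product quenches rhodamine fluorescence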
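Reaction rates are the 30-min fluorescence difference (ex 525, em 598 nm) in wells containing 15 nM Sfp, 5 uM rhodamine-CoA and 12.5 uM BHQ-2-YbbR at pH 7.6 with 10 mM MgCl2.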
Epigenetic reg: Quantitative High-Throughput Screen for Regulators of Epigenetic Control. murine LDR cells, GFP reporter derepression, 30 h. Potency, µM (series often up to 53.9 µM), hits mostly activators. 280,000 tested, 0.2% active; also: nearly all actives have a fitted effect of over 60% in size
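Reporter derepression read as number of fluorescent GFP-positive objects, 20-120 um in size, counted by laser-scanning cytometer. Mouse LDR line with an epigenetically silenced CMV-GFP locus; compound incubation 30 h, 37 C.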
VP16 counter: VP16 counterscreen qHTS for inhibitors of ROR gamma transcriptional activity | Potency, µM (highest dose often 53.6 µM), hits mostly inhibitors | 310,000 tested, 3.5% active | Drosophila S2 Gal4-VP16 UAS-luciferase, luminescence, 20 h;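 also: Gal4-VP16 expression switched on by copper sulfate through the metallothionein promoter; nearly all actives have a fitted effect of over 50% in size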
Hits are given with their value; i = inactive; ? = inconclusive; nt = no result shown; ! = not active in a repeat; [ ] = dose if it differs, or a comment. An excerpt weighted towards active compounds, which were near 8.1% of everything screened. Unless noted, calls follow the shape of the dose curve; as a rule, active = well fitted curve in the direction sought with a large enough effect; inconclusive = small, poorly fitted or top-dose-only effect, or another doubt; inactive = no such curve, though single readings can be large; an effect the other way counts as inactive or inconclusive.

SMILES	ClpP mod	RORg inh	PINK1 modulator	Sfp inh	Epigenetic reg	VP16 counter
CN(c1ncnc2c1c(-c1ccccc1)cn2-c1ccc(F)cc1)C1CCCCC1	28µM	nt	i	nt	i	nt
O=C(Cc1cccs1)N/N=C/c1ccccc1	nt	i	i	i	i	i
Nc1nonc1N/N=C\c1ccccc1	i	i	i	i	i	i
O=C(NCc1ccccc1)c1cc2ccc(O)cc2oc1=O	i	2.2µM	i	i	nt	7.1µM
C/C(=N\Nc1ccccc1Cl)c1ccc(-n2ccnc2)cc1	i	8.9µM	i	i	i	i
COc1ccccc1Cn1c(=S)[nH]c2cc(C(=O)N3CCN(c4ccccc4OC)CC3)ccc2c1=O	i	?	i	i	nt	i
Cc1ccnc(NC(=O)c2ccc(C(=O)c3ccccc3)cc2)c1	i	nt	i	nt	nt	nt
Cc1ccc(SC/C(O)=C(\C#N)c2nc3ccccc3n2C)cc1	i	7.94µM	i	i	i	6.31µM
C=CC[C@@H]1C=C[C@@H](O/N=C(/C)CCC(=O)OC[C@@H]2O[C@H](c3ccccc3)C=C[C@@H]2Oc2ccc(OC)cc2)[C@@H](CO)O1	nt	i[10 µM]	nt	i	i[10.1 µM]	i[10 µM]
CCOc1ccc(N2CC(C(=O)Nc3ccc(OC)c(S(=O)(=O)N4CCCCC4)c3)CC2=O)cc1 (stereo not drawn)	28µM	?	i	i	i	i
O=C(NC(c1ccc(Cl)cc1)c1cc(Cl)c2cccnc2c1O)c1cccnc1 (stereo not drawn)	i	0.708µM	i	i	?	0.708µM
COc1ccccc1CNc1ncncc1-c1ccccc1CN(C)C	nt	i	i	i	i	i
O=C(O)Cc1sc(NCc2ccco2)nc1-c1ccccc1	i	i	i	25µM	i	i
COc1cc(/C=N/N=C(/N)c2nonc2N)cc(Br)c1OCc1cccc(C)c1	i	i	i	?	i	i
COc1ccc([N+](=O)[O-])cc1NC(=O)CSc1nc(C)c(C)c(C)n1	i	i	i	i	i	i
COc1cc(=O)n2c(c1C(=O)NCc1ccco1)CCN(Cc1c(F)cccc1F)CC2	nt	nt	i	nt	nt	nt
Cn1c(CCNC(=O)c2ccco2)nc2cc(NC(=O)COc3ccc(Cl)cc3)ccc21	i	nt	i	nt	?	nt
C=C1CC[C@H](O)C/C1=C/C=C1\CCC[C@]2(C)[C@@H]([C@H](C)CCCC(C)(C)O)CC[C@@H]12	nt	?	nt	i	i	11µM!
CC(C)c1ccc2oc(-c3ccc(Cl)c(NC(=O)Cc4ccccc4)c3)nc2c1	i	nt	i	nt	i	nt
CC(C)Sc1nc(NCc2ccco2)c2c3c(sc2n1)COC(C)(C)C3	28.2µM	i	i	?	i	?
Cc1ccc(C)c(CN2C(=O)c3ccccc3S(=O)c3ccc(C(=O)NCCC4=CCCCC4)cc32)c1 (stereo not drawn)	i	nt	i	nt	i	nt
COc1cc(/C=N/NC(=O)c2cncc(Br)c2)cc([N+](=O)[O-])c1O	i	0.32µM	i	i	i	?
CCN(CC(=O)Nc1ccccc1OC)CC(=O)Nc1ccccc1C(F)(F)F	i	i	i	i	i	i
COc1cccc(Cn2c(=O)c(-c3cccs3)nc3cnc(OCc4ccccc4)nc32)c1	nt	i	i	i	nt	i
CCOC(=O)COc1ccc2c(c1)C(=O)CC1(CCCCC1)O2	28µM	i	i	i	i	i
Cc1cc(=O)n2nc(-c3ccccc3)sc2n1	?	?	i	i	i	i
COc1ncnc2c1NC1=C(S2)C(=NCCC(=O)O)CC(C)(C)C1	?	?	i	14µM	i	18µM
CCCCN(Cc1cc2cc(OC)ccc2[nH]c1=O)C(=O)c1ccccn1	20µM	i	i	i	i	i[0.365 µM]
COC(=O)c1ccc(-c2ccco2)n1Cc1cc(C)ccc1C	32µM	i	i	i	i	i
